# PubChem BioAssay (NCI)
# Compounds without any hit were thinned out: in the full panel of roughly 83,000, 20% have a hit.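 Activity criterion: percent growth below 10, measured after cells in 96-well plates were exposed to a single compound concentration for 48 hours.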 Active and inactive are the calls of the source.
# Tested on: SW-620 colon
# Experiment: NCI-60 one-dose screen, 48 h (100 = growth as untreated, 0 = no growth, -100 = all killed)
# Conditions: 10 µM unless noted
row,SMILES,growth
1,COc1cc(C2CC(c3ccc(C)cc3)=NN2C(C)=O)ccc1Oc1ccnc2cc(Cl)ccc12 (stereo not given),66.3% (inactive)
2,COC(=O)c1ccc2c(c1)nc(-c1ccc(O)c(OC)c1)n2-c1cc(C(C)(C)C)[nH]n1,104% (inactive)
3,CCOC(=O)c1c2c(c(C)n1Cc1ccc(OC)cc1)-c1nc(N)ncc1CC2,100% (inactive)
4,O=Nc1ccc(O)c(=O)cc1,-43% (active)
5,CCC(C)CC(C)C(=O)c1c(O)ccn(O)c1=O (stereo not given),25% (inactive)
6,COC(=O)CC1=C(C)/C(=C/c2[nH]c(-c3ccc[nH]3)cc2OC)N=C1C,4.66% (active)
7,CCCCCCCC/C=C/CCCCCCCC1=NC(C)(C)CN1CC(C)O (stereo not given),6.69% (active)
8,N#CCCCCCn1c2ccccc2c2c3c(c4c5ccccc5[nH]c4c21)C(=O)N(O)C3=O,12.5% (inactive)
9,COc1ccc(-c2noc(N)c2-c2cc(OC)c3c(c2)OCO3)cc1,17.5% (inactive)
10,CCN(CC)c1ccc(C(O)C2=CC(=O)c3ccccc3C2=O)cc1 (stereo not given),-42.7% (active)
11,CCCCCCCCCCCCCCCCN=C(CC(=O)O)C(=O)O,101% (inactive)
12,C=Cc1nn2c(CCC(=O)c3nc4ccccc4[nH]3)nnc2s1,102% (inactive)
13,CN=C(NC)N/N=C(C)\C=N\NC(=NC)NC,99.5% (inactive)

# Tested on: MCF7 breast
# Experiment: as above
# Conditions: 10 µM unless noted
row,SMILES,growth
1,COc1cc(C2CC(c3ccc(C)cc3)=NN2C(C)=O)ccc1Oc1ccnc2cc(Cl)ccc12 (stereo not given),73.6% (inactive)
2,O=c1c(O)cccn1CCCNCCCN(CCCn1cccc(O)c1=O)CCCn1cccc(O)c1=O,104% (inactive)
3,CCCCCCCCSc1ncnc2c1ncn2CO,75.7% (inactive)
4,O=C1Cc2cc(CCN3CCN(CCOCCO)CC3)c(Cl)cc2N1Cc1ccc(-c2ccccc2-c2nn[nH]n2)cc1,87.1% (inactive)
5,COC(=O)c1ccc2c(c1)nc(-c1ccc(O)c(OC)c1)n2-c1cc(C(C)(C)C)[nH]n1,83.6% (inactive)
6,COc1cc(/C=C/c2nnc(-c3cc(-c4ccccc4)n[nH]3)o2)cc(OC)c1OC,92% (inactive)
7,CCOC(=O)c1c2c(c(C)n1Cc1ccc(OC)cc1)-c1nc(N)ncc1CC2,106% (inactive)
8,O=C(Nc1ccncc1)C(=O)c1cn(S(=O)(=O)c2cccc(F)c2)c2ccccc12,5.06% (active)
9,Nc1nc(N)c([N+](=O)[O-])c(=O)[nH]1,88.6% (inactive)
10,NC(=O)N/N=C/c1ccc(Br)o1,95.4% (inactive)
11,COc1ccc(C2CC(c3cccc(Nc4ccnc5cc(Cl)ccc45)c3)=NN2C=O)cc1 (stereo not given),22.4% (inactive)
12,O=Nc1ccc(O)c(=O)cc1,20.9% (inactive)
13,c1ccc(-n2nnnc2-c2cccc3ccccc23)cc1,19.8% (inactive)
14,CCCn1cnc2c1c(=O)n(CCCCC(C)=O)c(=O)n2C,92.6% (inactive)
15,O=C(/C=C/c1cccnc1)NCCCCC1CCCN(C(=O)c2ccccc2)C1 (stereo not given),54.4% (inactive)
16,CCC(C)CC(C)C(=O)c1c(O)ccn(O)c1=O (stereo not given),18.9% (inactive)
17,CC/C=C\C=C/C(=O)N/C=C/CC1Cc2cccc(O)c2C(=O)O1 (stereo not given),67.3% (inactive)
18,COC(=O)CC1=C(C)/C(=C/c2[nH]c(-c3ccc[nH]3)cc2OC)N=C1C,-3.82% (active)
19,CCC(c1ccccc1)c1noc(CCN(CC)CC)n1 (stereo not given),86.5% (inactive)

row,SMILES,growth
1,CCCCCCCC/C=C/CCCCCCCC1=NC(C)(C)CN1CC(C)O (stereo not given),17.1% (inactive)
2,N#CCCCCCn1c2ccccc2c2c3c(c4c5ccccc5[nH]c4c21)C(=O)N(O)C3=O,6.24% (active)
3,COc1ccc(-c2nn(-c3ccccc3)cc2/C=C2\SC(=S)N(CCc3ccc(O)cc3)C2=O)cc1,70.5% (inactive)
4,C/C(=N/N=C(N)N)c1ccc(Cl)cc1,83.9% (inactive)
5,COc1ccc(-c2noc(N)c2-c2cc(OC)c3c(c2)OCO3)cc1,19.1% (inactive)
6,COc1ccc(-c2c(-c3cc(OC)c(OC)c(OC)c3)noc2N)cc1,17.1% (inactive)
7,Cc1nn(-c2ccc(Br)cc2)c2nc3c(nc12)C(=O)C(=O)c1ccccc1-3,67.3% (inactive)
8,CCN(CC)c1ccc(C(O)C2=CC(=O)c3ccccc3C2=O)cc1 (stereo not given),9.53% (active)
9,CCCCCCCCCCCCCCCCN=C(CC(=O)O)C(=O)O,86.5% (inactive)
10,OC(CCC(O)(c1ccccc1)c1ccccc1)(c1ccccc1)c1ccccc1,87.3% (inactive)
11,Cc1cc(C)n2nc(SCC(=O)Nc3sc4c(c3C(N)=O)CCC4)nc2n1,107% (inactive)
12,C=Cc1nn2c(CCC(=O)c3nc4ccccc4[nH]3)nnc2s1,93.8% (inactive)
13,COc1ccc(Nc2nccc(N3CCN(c4c5ccc(Cl)cc5nc5ccc(OC)cc45)CC3)n2)cc1,37.6% (inactive)
14,NNC(=O)C1CC2c3ccccc3C1c1ccccc12 (stereo not given),101% (inactive)
15,COc1ccc2c(c1)C(=O)/C(=C/c1cccc(OCC(=O)c3ccccc3)c1)CC2,48.7% (inactive)
16,CN=C(NC)N/N=C(C)\C=N\NC(=NC)NC,104% (inactive)
17,O=Cc1c[nH]c2ccc(NC(=O)OCc3ccccc3)cc12,100% (inactive)
18,COc1ccc(-c2nnc(COc3ccc(NC(=O)Nc4cc(C(F)(F)F)cc(C(F)(F)F)c4)cc3F)o2)cc1,1.51% (active)
